# According to publication PMC11062922 (Nature Chemical Biology, 2023):
# Where two headings read alike, the source gives them in different places.
# Legend:
# Set-up in all cases: species or system human, MV4-11 + K-562 + COLO205 + SK-N-BE2 + OVCAR-8
# SMC4 = details: read-out: apparent Kd, n = 1
# AGK = details: read-out: apparent Kd, n = 1
# NEK3 = details: read-out: apparent Kd, compound concentrations: 100 nM and 1000 nM (sheet 'Samples'), n = 1
# PKN2 = details: read-out: apparent Kd, n = 1
# DYNC1LI1 = details: read-out: apparent Kd, compound concentrations: 100 nM and 1000 nM (sheet 'Samples'), n = 1
# PRKCD = details: read-out: apparent Kd, compound concentrations: 100 nM and 1000 nM (sheet 'Samples'), n = 1
# MAP3K6 = details: read-out: apparent Kd, compound concentrations: 100 nM and 1000 nM (sheet 'Samples'), n = 1
# MTHFD1 = details: read-out: apparent Kd, n = 1
# PRKDC = details: read-out: apparent Kd; compound concentrations:100 nM and 1000 nM (sheet 'Samples'); n = 1
# T10 = tested on: T1, T10; details: read-out: apparent Kd; compound concentrations:100 nM and 1000 nM (sheet 'Samples'); n = 1
# T1 construct: gene NAT10
# CAMKK2 = details: read-out: apparent Kd, compound concentrations: 100 nM and 1000 nM (sheet 'Samples'), n = 1
# IRAK4 = details: read-out: apparent Kd, compound concentrations: 100 nM and 1000 nM (sheet 'Samples'), n = 1
# JAK1 = details: read-out: apparent Kd, n = 1
# LATS1 = details: read-out: apparent Kd, compound concentrations: 100 nM and 1000 nM (sheet 'Samples'), n = 1
# PKN1 = details: read-out: apparent Kd, n = 1
# PRKACB = details: read-out: apparent Kd, n = 1
# RPS6KA3 = details: read-out: apparent Kd, compound concentrations: 100 nM and 1000 nM (sheet 'Samples'), n = 1
# TBK1 = details: read-out: apparent Kd, compound concentrations: 100 nM and 1000 nM (sheet 'Samples'), n = 1
# BMPR2 = details: read-out: apparent Kd, compound concentrations: 100 nM and 1000 nM (sheet 'Samples'), n = 1
# CAMK4 = details: read-out: apparent Kd, n = 1
# [1] = compound concentrations:100 nM and 1000 nM (sheet 'Samples')
smiles,measurement,setting,value
Nc1nc(-c2ccc3c(N)n[nH]c3c2)cc(N2CCCCC2)n1 [GSK2228768A],potency estimated from few doses,SMC4; [1],2.04 µM
Cl.Cl.Cl.c1ccc(Oc2ccc(Nc3ccnc4cc(-c5ccc(CN6CCNCC6)o5)ccc34)cc2)nc1.c1ccc(Oc2ccc(Nc3ccnc4cc(-c5ccc(CN6CCNCC6)o5)ccc34)cc2)nc1 [GW567142A],potency estimated from few doses,"AGK; compound concentrations: 100 nM and 1000 nM (sheet 'Samples'), CATDS: 1.95822774177494E-2",1.23 µM
same,potency estimated from few doses,NEK3; CATDS: 1.7301178546407801E-2,1.91 µM
same,potency estimated from few doses,"PKN2; compound concentrations: 100 nM and 1000 nM (sheet 'Samples'), CATDS: 1.6443566928173701E-2",2.35 µM
COc1cc(Nc2nccc(N3CCC(NC(=O)C4COc5ccccc5O4)C3)n2)cc(OC)c1OC (stereo not shown) [GSK1379761A],potency estimated from few doses,DYNC1LI1; CATDS: 0.20239822738500499,2.02 µM
Cn1cc(C2=C(c3cn(CCCO)c4ccccc34)C(=O)NC2=O)c2ccccc21 [RO0317377-000],potency estimated from few doses,PRKCD; CATDS: 9.7795114941797295E-2,2.02 µM
CNC1=NC(=O)/C(=C/c2ccc3ncccc3c2)S1 [RO4595949-000],potency estimated from few doses,MAP3K6; CATDS: 5.3158736559022798E-2,1.51 µM
O=C1N=C(NCCc2ccccn2)S/C1=C\c1ccc2ncccc2c1 [RO4508346-000],potency estimated from few doses,"MTHFD1; compound concentrations: 100 nM and 1000 nM (sheet 'Samples'), CATDS: 6.5916651027534801E-2",1.98 µM
Cc1cccc(-c2cc(-c3c[nH]nc3-c3ccccn3)ccn2)c1 [GW679395X],potency estimated from few doses,PRKDC,1.13 µM
same,potency estimated from few doses,T10,1.94 µM
COc1cccc(-n2ncc3c(N/N=C/c4ccc(C(=O)NCCN(C)C)cc4)ncnc32)c1.Cl [GW784307A],potency estimated from few doses,CAMKK2; CATDS: 2.5303732707076199E-2,2.12 µM
Cl.O=C1N=C(NCc2ccccn2)S/C1=C\c1ccc2ncccc2c1 [RO4874953-001],potency estimated from few doses,IRAK4; CATDS: 7.1454413714057002E-2,1.93 µM
O=C1N=C(NCc2cccs2)SC1Cc1ccc2ncccc2c1 (stereo not shown) [RO4629078-000],potency estimated from few doses,CAMKK2; CATDS: 1.0556199661625101E-2,0.586 µM
same,potency estimated from few doses,"JAK1; compound concentrations: 100 nM and 1000 nM (sheet 'Samples'), CATDS: 8.4918440228529003E-3",1.06 µM
same,potency estimated from few doses,LATS1; CATDS: 8.7867541844469099E-3,0.953 µM
same,potency estimated from few doses,"PKN1; compound concentrations: 100 nM and 1000 nM (sheet 'Samples'), CATDS: 8.6120949637054304E-3",1.01 µM
same,potency estimated from few doses,"PRKACB; compound concentrations: 100 nM and 1000 nM (sheet 'Samples'), CATDS: 8.4250069561530305E-3",1.08 µM
same,potency estimated from few doses,PRKCD; CATDS: 8.2287657459755997E-3,1.17 µM
same,potency estimated from few doses,RPS6KA3; CATDS: 8.4062550540876194E-3,1.09 µM
same,potency estimated from few doses,TBK1; CATDS: 7.6855251717376097E-3,1.49 µM
COc1cc(Nc2ccnc3cc(-c4ccncc4)ccc23)cc(OC)c1OC.Cl [GW494610A],potency estimated from few doses,BMPR2; CATDS: 2.09550401545208E-2,2.2 µM
CN1CCN(Cc2ccc(-c3ccc4c(Nc5ccc(Oc6ccccn6)cc5)ccnc4c3)o2)CC1 [GW567140X],potency estimated from few doses,"CAMK4; compound concentrations: 100 nM and 1000 nM (sheet 'Samples'), CATDS: 3.2094924147275203E-2",2 µM
O=S(=O)(CCOCc1ccc(-c2ccc3ncnc(Nc4ccc(OCc5cccc(F)c5)c(Cl)c4)c3c2)o1)c1ccccc1 [GW615311X],potency estimated from few doses,MAP3K6; CATDS: 2.8394321566467099E-2,1.31 µM
same,potency estimated from few doses,NEK3; CATDS: 2.1900299581920201E-2,2.46 µM
Fc1ccc(-c2c(-c3ccncc3)[nH]c3nccnc23)cc1 [RO1155697-000],potency estimated from few doses,AGK; [1],1.64 µM
same,potency estimated from few doses,CAMK4; [1],1.55 µM
CNC(=O)c1ccccc1Nc1nc(Nc2cccc(CS(C)(=O)=O)c2)ncc1C.O=CO [GSK1520489A],potency estimated from few doses,BMPR2; CATDS: 1.16298732818768E-2,0.672 µM
same,potency estimated from few doses,IRAK4; CATDS: 9.4049632429945695E-3,1.87 µM
same,potency estimated from few doses,LATS1; CATDS: 9.9587793654228995E-3,1.34 µM
same,potency estimated from few doses,RPS6KA3; CATDS: 1.12432401151655E-2,0.768 µM
same,potency estimated from few doses,TBK1; CATDS: 1.25946113140399E-2,0.504 µM
Nc1nc(N)c2nc(-c3ccccc3)[nH]c2n1 [SKF-12778],potency estimated from few doses,JAK1; [1],0.953 µM
same,potency estimated from few doses,PRKACB; [1],1.79 µM
same,potency estimated from few doses,PRKDC,0.716 µM
same,potency estimated from few doses,T10,1.13 µM
O=C1NC(=O)C(c2cccc(Cl)c2)=C1Nc1ccc(O)c(Cl)c1 [SB-409514],potency estimated from few doses,"SMC4; compound concentrations: 100 nM and 1000 nM (sheet 'Samples'), CATDS: 0.290936381936651",1.76 µM
Nc1c(C(=O)c2ccccc2)cnn1-c1ccc(F)cc1 [RO1151246-000],potency estimated from few doses,PKN2; [1],1.91 µM
COc1ccc(C2=NC(c3ccc(Cl)cc3F)C(C(=O)Nc3ccc4[nH]ncc4c3)=C(C)N2)cn1.O=C(O)C(F)(F)F (stereo not shown) [GSK534913A],potency estimated from few doses,PKN1; [1],2.05 µM
Fc1cccc(COc2ccc(Nc3ncncc3C#Cc3ccccc3)cc2Cl)c1 [GW651576X],potency estimated from few doses,DYNC1LI1; CATDS: 4.5527640720115801E-2,2.22 µM
COc1cc(F)c(F)c(F)c1C(=O)c1cnc(NC2CCN(S(C)(=O)=O)CC2)nc1N [RO4600703-000],potency estimated from few doses,MTHFD1; [1],1.3 µM
